In PubChem BioAssay (NCATS) one finds Potency data, which are given here for seven compounds.

Test [1] addresses Glutathione peroxidase 1 (Homo sapiens) (UniProt P07203). The test can be described thus: Primary qHTS Assay for Inhibitors of Recombinant Selenoprotein Glutathione Peroxidase 1 (GPX1) (AID 1845191). Note: nearly all actives have a fitted effect of over 65% in size. In outline: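 NADPH consumption tracked by fluorescence at 340/450 nm between t=0 and t=15 min, room temperature. Final mix: 10 nM GPX1, 100 nM glutathione reductase, 1 mM GSH, 0.5 mM NADPH, 0.5 mM cumene hydroperoxide, 0.01% BSA; 30 min compound–enzyme preincubation.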

In test [2] the target is Phospholipid hydroperoxide glutathione peroxidase GPX4 (Homo sapiens) (UniProt P36969). The test can be described thus: Primary qHTS Assay for Inhibitors of Recombinant Selenoprotein Glutathione Peroxidase 4 (GPX4) (AID 1845192). Note: nearly all actives have a fitted effect of over 65% in size. In outline:
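NADPH consumption followed by fluorescence at 340/450 nm, t=0 and after 15 min at room temperature. Reaction started with cumene hydroperoxide (0.5 mM final) after 30 min compound–GPX4 preincubation; final 200 nM GPX4, 100 nM GR, 1 mM GSH, 0.5 mM NADPH.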

The target in test [3] is Luciferin 4-monooxygenase (Photinus pyralis) (UniProt P08659). The test can be described thus: Primary firefly luciferase (FLuc) qHTS assay for identification of artifact compounds. (AID 1845220). Note: nearly all actives have a fitted effect of over 60% in size. The essentials:
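Compounds sat 15 min at room temperature with 10 uM luciferin and 10 uM ATP (pH 7.6 Tris acetate). Firefly luciferase (10 nM final) was then added, and luminescence was read 5 min later. Data normalized to no-enzyme and DMSO controls were Hill-fitted.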

Test [4] can be described thus: Primary fluorescence-based thiol-reactive (MSTI) qHTS assay for identification of artifact compounds. (AID 1845221). Note: nearly all actives have a fitted effect of over 65% in size. Note: potency is the fitted concentration of half-maximal effect. In outline: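 qHTS titration of compound; 4 uM MSTI, PBS pH 7.4, 2% DMSO; 1 h RT, dark; fluorescence 525/598 nm; normalized to Acetyl-MSTI and MSTI; 4-parameter Hill fit.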
Test [5] relates to Nanoluciferase (engineered Oplophorus gracilirostris luciferase). The test can be described thus: Primary Nanoluciferase (NLuc) qHTS assay for identification of artifact compounds. (AID 1845222). Note: series mostly up to about 54 µM. The essentials:
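Luminescence from secreted NLuc (filtered, 1:55-diluted S16 cell medium) read 5 min after Nano-Glo substrate; compounds preincubated 15 min, RT. Hill fits of inhibition normalized to DMSO and no-enzyme.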

Test [6] is described as follows: Primary redox qHTS assay for identification of artifact compounds. (AID 1845223). The essentials:
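Redox-cycling detection via DTT (250 uM final) oxidation coupled to Amplex Red (25 uM)/HRP (250 mU/mL) in HBSS. 15 min preincubation plus 30 min after DTT, room temperature. Ex/Em 525/598 nm; 4-parameter Hill fit against DMSO and 10 uM DA3003.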

Test [7] can be described thus: Quantitative High-Throughput drug screen in 47 multiple myeloma cell lines against the NCATS MIPE library collection: FR4_PLB cell viability assay (AID 1918924; note: nearly all actives have a fitted effect of over 35% in size; note: potency is the fitted concentration of half-maximal effect). The essentials: (§1)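 Myeloma cells (500 per well) were exposed to MIPE 4.0 compounds by pin transfer and incubated 48 hours at 37C, 5% CO2. Viability was read as ATP by CellTiter-Glo luminescence, normalised to DMSO (100%) and media-only (0%) wells.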

The nature of test [8]: Quantitative High-Throughput drug screen in 47 multiple myeloma cell lines against the NCATS MIPE library collection: Delta47_JCRB cell viability assay (AID 1918925; note: nearly all actives have a fitted effect of over 45% in size; note: potency is the fitted concentration of half-maximal effect). In outline: (§2)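 Steps: seed 500 cells per well; pin-transfer MIPE 4.0 library; incubate 48 h at 37C, 5% CO2, humidified; add CellTiter-Glo, 5 min room temperature; read luminescence.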
The nature of test [9]: Quantitative High-Throughput drug screen in 47 multiple myeloma cell lines against the NCATS MIPE library collection: EJM_DSMZ cell viability assay (AID 1918926; note: nearly all actives have a fitted effect of over 30% in size; note: potency is the fitted concentration of half-maximal effect). The essentials:
as §2

The nature of test [10]: Quantitative High-Throughput drug screen in 47 multiple myeloma cell lines against the NCATS MIPE library collection: AMO1_DSMZ cell viability assay (AID 1918927; note: nearly all actives have a fitted effect of over 30% in size; note: potency is the fitted concentration of half-maximal effect). In outline: as §2
Test [11] in a line: Quantitative High-Throughput drug screen in 47 multiple myeloma cell lines against the NCATS MIPE library collection: ARD_JJKsccE7 cell viability assay (AID 1918929; note: potency is the fitted concentration of half-maximal effect). The essentials:
as §2

Test [12] is described as follows: NCATS anti-infectives library activity on HEK293 viability as a counter-qHTS vs the C. elegans viability qHTS (AID 1745854). The essentials: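 Cytotoxicity counter-screen to a worm viability qHTS: CellTiter-Glo luminescence read 10 min after reagent addition. Compounds (final up to 41.7 uM, a 1:5 dilution series) incubated 24 hr at 37C with 1,500 HEK293 cells per well; digitonin control.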

Test [13] is described as follows: Quantitative High-Throughput drug screen in 47 multiple myeloma cell lines against the NCATS MIPE library collection: ARP1_JJKsccF8 cell viability assay (AID 1918928; note: potency is the fitted concentration of half-maximal effect; nearly all actives have a fitted effect of over 40% in size). The essentials:
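CellTiter-Glo luminescence after 48 h exposure gives viability, scaled between DMSO-only (100%) and media-only (0%) controls. Library compounds are pinned onto 500 myeloma cells per well, incubated at 37C with 5% CO2.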

A short description of test [14]: Quantitative High-Throughput drug screen in 47 multiple myeloma cell lines against the NCATS MIPE library collection: Karpas620_DSMZ cell viability assay (AID 1918959). Note: nearly all actives have a fitted effect of over 30% in size. Note: potency is the fitted concentration of half-maximal effect. In outline:
as §1

Records with an inconclusive call do not appear. Active and inactive are the calls of the source. Calls come from the whole dose curve; as a rule, active = well fitted curve in the direction sought with a large enough effect; inconclusive = small, poorly fitted or top-dose-only effect, or another doubt; inactive = no such curve, though single readings can be large; an effect the other way counts as inactive or inconclusive.

Chain of Phospholipid hydroperoxide glutathione peroxidase GPX4 (Homo sapiens) (P36969 whole entry, looked up): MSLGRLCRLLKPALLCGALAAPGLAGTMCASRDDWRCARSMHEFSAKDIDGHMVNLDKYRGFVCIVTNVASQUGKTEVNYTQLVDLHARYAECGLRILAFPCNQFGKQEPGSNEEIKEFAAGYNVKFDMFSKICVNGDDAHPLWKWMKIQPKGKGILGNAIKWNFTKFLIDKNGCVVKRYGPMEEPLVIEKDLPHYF
Chain of Glutathione peroxidase 1 (Homo sapiens) (P07203 whole entry, looked up): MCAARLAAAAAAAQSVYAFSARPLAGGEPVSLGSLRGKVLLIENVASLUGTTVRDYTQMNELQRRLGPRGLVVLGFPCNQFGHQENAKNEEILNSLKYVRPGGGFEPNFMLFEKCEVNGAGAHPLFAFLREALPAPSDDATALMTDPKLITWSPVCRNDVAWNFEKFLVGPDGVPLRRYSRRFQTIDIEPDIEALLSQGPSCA

As to `COc1cccc(Nc2c(C(N)=O)cnc3c(C)cc(S(=O)(=O)c4cccc(C(=O)N(C)C)c4)cc23)c1`, the Potency result in test [1], in [2], in test [3], in test [4], in [5] and in test [6] was “inactive” each time. Also, the Potency result in [7], in test [8] and in test [9] was “inactive” in each case. The Potency in [10] and in [11] was 12900 nM (active) in each case.
For the compound `CN(C)Cc1c(C(=O)NCCOc2ccc(C(=O)NO)cc2)oc2ccccc12`, the Potency result in [12], in [1], in [2], in test [3], in test [5] and in [6] was “inactive” in each case. In addition, the Potency in test [7] was 526 nM (active); in [8], 1050 nM (active); in [9] it was 1870 nM (active); in test [10], 526 nM (active); in [13], 526 nM (active); in [11], 590 nM (active).
As to `NC(=O)Nc1cc(-c2cccc(F)c2)sc1C(=O)N[C@H]1CCCNC1`, the Potency result in [1], in test [2], in test [3], in test [4], in [5] and in test [6] was “inactive” in each case. The Potency in test [7] was 83.3 nM (active); in test [8] it was 105 nM (active); in test [9] it was 296 nM (active); in test [10] it was 662 nM (active); in [13], 3720 nM (active); in test [11], 526 nM (active). Also, the Potency in test [14] was 3720 nM (active).
`O=C(CCCCCCNC(=O)c1cnc(N(c2ccccc2)c2ccccc2)nc1)NO`: the Potency result in [12], in test [1], in test [2], in [3], in test [4] and in [5] was “inactive” in each case. In addition, the Potency in [7] was 2960 nM (active); in test [8], 3320 nM (active); in [9] it was 13200 nM (active); in test [10] it was 4690 nM (active); in [13] it was 2960 nM (active); in test [11] it was 4690 nM (active).
Take `CC(=O)Nc1nc(C)c(-c2ccc(Cl)c(S(=O)(=O)NCCO)c2)s1`: the Potency result in test [1], in test [2], in test [3], in [4], in test [5] and in [6] was “inactive” each time. Besides, the Potency in test [7] was 13200 nM (active); in test [8] it was 662 nM (active); in [9], 11800 nM (active); in test [10] it was 1320 nM (active); in [11] it was 418 nM (active).
For the compound `O=C(c1cncc(Br)c1)N1CCC(N2CCCC2)CC1`, the Potency entry in test [1], in test [2], in test [3], in test [4], in test [5] and in [6] was “inactive” throughout. Also, the Potency entry in test [7], in test [8], in test [9], in test [10], in test [11] and in test [14] was “inactive” throughout. Further, in test [13], the Potency was 16600 nM (active).
As for `Cn1cc(-c2[nH]c3cc(NC(=O)[C@H](N)C4CCCCC4)cc4c3c2C=NNC4=O)cn1`, the Potency result in [1], in [2], in test [3], in test [5] and in test [6] was “inactive” in each case. In addition, the Potency in test [4] is 21200 nM (active); in test [7], 296 nM (active); in [8], 935 nM (active); in test [9] it was 526 nM (active); in [10], 2960 nM (active); in test [13], 7430 nM (active). In test [11], the Potency is 4690 nM (active).
